From paper PMC7819943, “Rice protein-binding microarrays: a tool to detect cis-acting elements near promoter regions in rice”
The full ranking holds about 68,000 sequences; the median of “fluorescence intensity (a.u.)” is about 9,100, and the highest 2% start at about 16,000. The full list was thinned out, with the highest values kept by preference.

target: OsWRKY34 (Oryza sativa, UniProt Q0JBA9 1-250); test: protein-binding microarray (RPBM); PBS, 2% BSA, 51.3 ng/ul salmon testes DNA, 50 uM zinc acetate, 200 nM TF, 25 C, 1 h; high values mean tight binding; conditions: protein: recombinant; tags: N-terminal polyhistidine and DsRed monomer fusion (pET32a); label: CyDye5-dUTP incorporated in the synthesized complementary strand; 3' TTTTT single-stranded linker to array surface; dsDNA, one strand shown
Method in brief: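 Ni–NTA purification followed expression in E. coli BL21-CodonPlus of transcription factors fused N-terminally to a polyhistidine tag and DsRed. At 200 nM in PBS with 2% BSA, salmon testes DNA and 50 µM zinc acetate, the protein was incubated for 1 h at 25 °C with a custom Agilent array that had been primer-extended with Cy5-dUTP and blocked with 2% BSA. After washing, the array was read on an Axon 4000B scanner. The binding signal is per-feature fluorescence intensity in arbitrary units.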

OsWRKY34, sequence (Q0JBA9 entry or part of it): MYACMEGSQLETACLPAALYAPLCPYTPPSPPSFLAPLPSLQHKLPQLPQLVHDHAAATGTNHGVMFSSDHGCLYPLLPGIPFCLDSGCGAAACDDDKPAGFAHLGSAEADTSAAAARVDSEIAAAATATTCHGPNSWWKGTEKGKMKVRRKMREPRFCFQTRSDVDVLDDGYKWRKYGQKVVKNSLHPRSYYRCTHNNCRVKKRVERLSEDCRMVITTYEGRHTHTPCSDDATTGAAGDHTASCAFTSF

Sequence	binding signal
AAAATGTTTGACACCGTTGACTTTTTAGCATATGTTTGACCGGAGTCACCTAGTGCAG	30800 fluorescence intensity (a.u.)
ACACCGCACCGCCGCAATCGTTGGCACAAGCTACAACCCTCGGAGTCACCTAGTGCAG	8540 fluorescence intensity (a.u.)
GGTTTTGTGATTTTGACACCCATTCAGGTTCGTTGTTTTTCGGAGTCACCTAGTGCAG	11900 fluorescence intensity (a.u.)
ACGCGGGGATGGATGATGGTGGTGGCGGCGAGGGGATGATCGGAGTCACCTAGTGCAG	9170 fluorescence intensity (a.u.)
TGTACATGTGTTTGATTTTGCTTGTGGTTGCCGTGGATTTCGGAGTCACCTAGTGCAG	11500 fluorescence intensity (a.u.)
ACCCGCTTCTCGTCTCCTCGTCTCCTCGTTCGTCTCTCGCCGGAGTCACCTAGTGCAG	18000 fluorescence intensity (a.u.)
TAATACTTTATGCGTGACTTATCTTTTTAAATTTTTTTCACGGAGTCACCTAGTGCAG	8970 fluorescence intensity (a.u.)
GTTGGGGTGGTTGGTTTGGGGATCCCCTGTTGTACCCTGCCGGAGTCACCTAGTGCAG	10700 fluorescence intensity (a.u.)
TCTTGCAATCTTGATCGATAGTCTCCTCCATCTTCTTCGTCGGAGTCACCTAGTGCAG	8680 fluorescence intensity (a.u.)
AGGTTCTATGACAGTATTGCACCCGGTTTTGTCAGCTGACCGGAGTCACCTAGTGCAG	8600 fluorescence intensity (a.u.)
TTTAAAACTAGGACCTGAGTAAATATTTTTCTTGAGTTTTCGGAGTCACCTAGTGCAG	8040 fluorescence intensity (a.u.)
GGTTGGTGTGGACCTTGCCCATTGTGAAACTTTGGTCAAACGGAGTCACCTAGTGCAG	8070 fluorescence intensity (a.u.)
AATTTTTTTCCTCTCCTGTTTTGTGCCCTTGATATTATGTCGGAGTCACCTAGTGCAG	13400 fluorescence intensity (a.u.)
GAACTAGTCCGCCTAATTGTTGGCTCTCTTATCTCTTCATCGGAGTCACCTAGTGCAG	12100 fluorescence intensity (a.u.)
CTAATGGTTCTGATCGCCGTGCCTAACCCTAGCCCCATATCGGAGTCACCTAGTGCAG	8400 fluorescence intensity (a.u.)
ATCACACGCTGCACCTCTCCCGCGCCCACCAGTCCACTCACGGAGTCACCTAGTGCAG	18500 fluorescence intensity (a.u.)
ATGGTGGGCTTGTATTGTCCTGCAGTCCTGCTTGTTTTACCGGAGTCACCTAGTGCAG	10700 fluorescence intensity (a.u.)
AAATTTATTGTTTGGCTGGAAGACGTGGGGTTTTAAGAGGCGGAGTCACCTAGTGCAG	8370 fluorescence intensity (a.u.)
GTACTCCCTCTGACCCTAAATATTTGACGTCGTTGACTTTCGGAGTCACCTAGTGCAG	16300 fluorescence intensity (a.u.)
GGTTGGGGCGTGGGCGGCTGGGCGCGTGGGTTGCCCGCGACGGAGTCACCTAGTGCAG	15600 fluorescence intensity (a.u.)
CTGCGCTCTCCATTGTTTTGTGTTGTGTTTGTTTGCAGTCCGGAGTCACCTAGTGCAG	17700 fluorescence intensity (a.u.)
ATGCCCTGTTACCTGTGTGTGATTTCTTTGTGCTCCATAACGGAGTCACCTAGTGCAG	17600 fluorescence intensity (a.u.)

Sequence	binding signal
TCACACGTTTCATTGACGTTTCCTAGCATCCGACCTCTCTCGGAGTCACCTAGTGCAG	9620 fluorescence intensity (a.u.)
TTGATTTCGTTGGGGTTTGCGTTGCGTGCGGAGGACGGGGCGGAGTCACCTAGTGCAG	15200 fluorescence intensity (a.u.)
CATCCGTATTTTAATGTATGACACCGTTGACTTTTCGACTCGGAGTCACCTAGTGCAG	19100 fluorescence intensity (a.u.)
TTTCTTTGTTGTCTCACTTTCCCTTTTTCCACTTCTTTTTCGGAGTCACCTAGTGCAG	11700 fluorescence intensity (a.u.)
GCTTAATTACATGGGAGAGGCTTTGTTTCTTGTTTATTTTCGGAGTCACCTAGTGCAG	8760 fluorescence intensity (a.u.)
TACGTTTCAGTTGTGCTTGTTCGGACCTTTCGATTTCTTTCGGAGTCACCTAGTGCAG	13900 fluorescence intensity (a.u.)
AGCCGATCAGCTTCCAGCTCTTCATCCCAGCTTGCATCGTCGGAGTCACCTAGTGCAG	9300 fluorescence intensity (a.u.)
GGGGTATGAAATGTTTTTTTTTTCCTTTACGTTTCTTTTTCGGAGTCACCTAGTGCAG	15400 fluorescence intensity (a.u.)
TAAGCACAGTTGACTTTTTTTTTGGTGTGTTCCGGTGTATCGGAGTCACCTAGTGCAG	20900 fluorescence intensity (a.u.)
CGTAGGCCACGCCACCTCACCCTGTTGACCGAGTCAAACCCGGAGTCACCTAGTGCAG	11900 fluorescence intensity (a.u.)
TAATTGTCTTCGTCAGGATCTTCTGCTAATTGTTTGATTTCGGAGTCACCTAGTGCAG	8680 fluorescence intensity (a.u.)
TAGTGTTGGTTTGATTTTTATATCACTAGAGATGAACTAACGGAGTCACCTAGTGCAG	8560 fluorescence intensity (a.u.)
TTACATTTTAGGACATATATTTGGGGAGCTTCTTGGCTGTCGGAGTCACCTAGTGCAG	10800 fluorescence intensity (a.u.)
GTGTGGGGCTTTTAACTTTTTGTCACTTTTAAATTTTAAACGGAGTCACCTAGTGCAG	21300 fluorescence intensity (a.u.)
ACTCCAGCATGATCCACAACACCACTCACCTCATGATTTTCGGAGTCACCTAGTGCAG	8770 fluorescence intensity (a.u.)
AACTACAACTATCTTGTTTTTATTTACACGCTTTTCAAACCGGAGTCACCTAGTGCAG	8620 fluorescence intensity (a.u.)
GTCACCATCAAAATAGCTTCATATCTTCCCTGGAAATTTTCGGAGTCACCTAGTGCAG	8160 fluorescence intensity (a.u.)
ACCTCTGTTTTCATGGGCTAGTGGCCCAGTACCTCACTGCCGGAGTCACCTAGTGCAG	8930 fluorescence intensity (a.u.)
CAGTTTCATCCCTAGGTGGTGGTGGCGGTGCGTGGAGTGACGGAGTCACCTAGTGCAG	16600 fluorescence intensity (a.u.)
GAAAGTGGGAGAGAGAATAGGTTGGGGTGGTTGGTTTGGGCGGAGTCACCTAGTGCAG	14700 fluorescence intensity (a.u.)
TTCCTTTTTTCCCGCCCGTTCCTTTTTTGTTTGTTATGTTCGGAGTCACCTAGTGCAG	15700 fluorescence intensity (a.u.)
